Experimental findings from PubChem BioAssay AID894 (National Center for Advancing Translational Sciences (NCATS), 2007) are described below.

Where “and” joins values, the source holds several entries; their conditions need not be identical. Identical values can stand only once. The campaign covered roughly 150,000 compounds. About 6,500 (4.3%) were called active. Not shown: some 12% with an inconclusive outcome. The full list was thinned out, with actives kept by preference. Values without a mark were called inactive. Calls come from the whole dose curve; as a rule, active = well fitted inhibition curve with a large enough effect (not every such curve was filed as active); inconclusive = small, poorly fitted or top-dose-only effect, or another doubt; inactive = no such curve, though single readings can be large or run the other way.
% is set by controls: 0 for no effect and ±100 for the full control effect; potency is the fitted concentration of half-maximal effect.

For the experiment, the target named is 15-hydroxyprostaglandin dehydrogenase [NAD(+)] (Homo sapiens) (UniProt P15428). In words: qHTS Assay for Inhibitors of HPGD (15-Hydroxyprostaglandin Dehydrogenase). To be noted: purified HPGD, NADH fluorescence kinetic, PGE2 substrate; activity change, negative = inhibition: hits give low values. An excerpt: Human 15-Hydroxyprostaglandin dehydrogenase (HPGD) catalyzes the inactivation of prostaglandin E2, and plays a major role in cancer biology by antagonizing the oncogenic potential of cyclooxygenase type 2 (COX2). Assays are available, based on absorbance/fluorescence increase of NADH with the substrate 15-OH prostaglandin E2. References 1. Myung SJ, Rerko RM, Yan M, Platzer P, Guda K, Dotson A, Lawrence E, Dannenberg AJ, Lovgren AK, Luo G, Pretlow TP, Newman RA, Willis J, Dawson D, Markowitz SD. 15-Hydroxyprostaglandin dehydrogenase is an in vivo suppressor of colon tumorigenesis. […] 2. Yan M, Rerko RM, Platzer P, Dawson D, Willis J, Tong M, Lawrence E, Lutterbaugh J, Lu S, Willson JK, Luo G, Hensold J, Tai HH, Wilson K, Markowitz SD. 15-Hydroxyprostaglandin dehydrogenase, a COX-2 oncogene antagonist, is a TGF-beta-induced suppressor of human gastrointestinal cancers. Proc Natl Acad Sci U S A. 2004 Dec 14;101(50):17468-73. 3. Yang L, Amann JM, Kikuchi T, Porta R, Guix M, Gonzalez A, Park KH, Billheimer D, Arteaga CL, Tai HH, Dubois R, Carbone DP, Johnson DH. Inhibition of Epidermal Growth Factor Receptor Signaling Elevates 15-Hydroxyprostaglandin Dehydrogenase in Non-Small-Cell Lung Cancer. Cancer Res. 2007 Jun 15;67(12):5587-5593. Inhibition of HPGD activity was screened by utilizing prostaglandin as an electron donor and NAD+ as an electron acceptor/cofactor. An increase in the fluorescence intensity due to conversion of NAD+ to NADH was used to measure the enzyme activity. NIH Chemical Genomics Center [NCGC] Structural Genomics Consortium [SGC]
15-hydroxyprostaglandin dehydrogenase [NAD(+)] (Homo sapiens), sequence (P15428 whole entry, looked up): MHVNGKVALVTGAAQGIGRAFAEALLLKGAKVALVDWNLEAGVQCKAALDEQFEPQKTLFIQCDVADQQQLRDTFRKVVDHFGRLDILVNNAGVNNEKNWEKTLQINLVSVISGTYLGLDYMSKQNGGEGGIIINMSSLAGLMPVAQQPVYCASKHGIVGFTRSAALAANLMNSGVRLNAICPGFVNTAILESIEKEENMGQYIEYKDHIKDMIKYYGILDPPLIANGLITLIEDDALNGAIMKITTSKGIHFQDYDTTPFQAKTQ
Buffer: 50 mM Tris-HCl, 0.01% Tween 20, pH 8. Enzyme Buffer: 50 mM Tris-HCl, 0.5 mM NAD+ and 0.01% Tween 20, pH 8. Reagents/Controls: Buffer in columns 3 and 4 as negative control (no enzyme). Substrate/cofactor solution: 1 mM NAD+ and 30 uM prostaglandin (Sigma, prostaglandin E2, # P5640) final concentrations dispensed throughout the plate. Enzyme: 20 nM HPGD final concentration in columns 1, 2, 5-48. Column 1 and 2 is neutral (100% activity). A titration of control inhibitor GW5074 (G6416 Sigma-Aldrich, St. Louis, MO) top concentration 10 mM in DMSO, then 1:2 dilution for a total of 16 concentrations in duplicate) was pin-transferred into column 2. Assay Steps: Three uL of enzyme were dispensed to 1536-well Greiner black solid bottom plates. Compounds and control inhibitor (23 nL) were transferred via Kalypsys PinTool. The plates were incubated for 15 min at room temperature, and then 1 uL of substrate/cofactor solution was added to start the reaction. The plates were immediately transferred to and read 5 times every 30 seconds on ViewLux High-throughput CCD imager (Perkin-Elmer) using 360 nm excitation and 450 nm emission fluorescence protocol. The fluorescence intensity difference between the last and the first time points was used to compute reaction progress.
As for `COc1ccc(S(=O)(=O)NCc2ccc(C(=O)N3CCC4(CC3)OCCO4)cc2)cc1`, the activity change, negative = inhibition is -19.1%. `O=C1/C(=C\c2ccc3c(c2)OCO3)N2CCC1CC2`: the Potency was 25.1 µM (active). As for `CC(=O)OC1C2CCC3C1(CC(O)[C@@]1(O)[C@@H](CC(O)C1(C)C)[C@]3(C)O)C[C@@]2(C)O` (some centres not stated), the activity change, negative = inhibition is -0.742%. For `ClC(Cl)(Cl)c1ccccc1`, the activity change, negative = inhibition was -5.6% and -7.46%. Turning to `NCCc1ccc(S(=O)(=O)F)cc1`, the activity change, negative = inhibition was -8.88%. The same measure, in the same setting: then `CC(C)(O)c1[se]c2ccccc2c1I`, with -24.2%; and `Nc1ccc([N+](=O)[O-])cc1`, with -4.46%.

Consider `CCCCCCCCc1[se]c2ccccc2c1Br`, for which the activity change, negative = inhibition was 1.04%.

Regarding `Cc1noc(C)c1CSc1nc2cc(S(=O)(=O)N3CCOCC3)ccc2o1`, the Potency is 7.94 µM (active). For the molecule `O=C(O)C1C2CCC(O2)C1C(=O)O` (configuration not stated), the activity change, negative = inhibition is -2.85%. Consider `O=[N+]([O-])c1ccc(Cl)c(Cl)c1`, for which the activity change, negative = inhibition was -4.16%. Regarding `CCC(=NCc1ccco1)c1c(O)n(Cc2ccccc2)c(=O)[nH]c1=O`, the Potency was 15.8 µM (active). Turning to `CC(=O)NBr`, the activity change, negative = inhibition was -7.45%.

Turning to `CCCC[N+]1(C)C2CC(OC(=O)C(CO)c3ccccc3)CC1C1OC12` (configuration not stated), the activity change, negative = inhibition was -2.83%. In the case of `c1ccc2c(c1)[I+]c1ccccc1-2`, the activity change, negative = inhibition is -12.3% and -15.8%. As for `Clc1cccc(Cl)c1Cl`, the activity change, negative = inhibition was -10.3%. The same measure, in the same setting: then `CC(=O)O[C@H]1CC[C@@]2(C)[C@@H](CC[C@H]3[C@H]2CC(=O)[C@]2(C)[C@@H]3C[C@@H](N3CC3)[C@H]2C(C)=O)C1`, with -8.48%. Consider `CC(C)(c1ccc(OC[C@@H]2CO2)cc1)c1ccc(OC[C@H]2CO2)cc1`, for which the Potency was 12.6 µM (active). On to `c1csc(CN2CCCC3(CCNCC3)C2)n1`, for which the activity change, negative = inhibition was -0.589%.

Turning to `Cc1cccc([C@H](C)c2cnc[nH]2)c1C`, the activity change, negative = inhibition is -10.2%. Same read-out and setting: then `CCC1(c2ccccc2)C(=O)NC(=O)N(C)C1=O` (configuration not stated), with -4.89%; and `COC(=O)c1ccc2[se]c(CC3CCCCC3)c(I)c2c1`, with -2.23%.

Consider `Cc1cc(-c2n[nH]c(=S)n2-c2ccc(C)c(C)c2)no1`, for which the Potency was 5.62 µM (active).

As for `CC(C)(C)c1ccc(CN2C(=O)CN=C(c3ccccc3)c3ccccc32)cc1`, the activity change, negative = inhibition was -17.9%. With `CC(C)CC(C)Nc1ccc(Nc2ccccc2)cc1` (configuration not stated), the activity change, negative = inhibition is -6.53%. On the same count and under the same terms, then `Cc1ccc(N(C)C(=O)Oc2cccc3ccc(C)nc23)cc1`, with -1.1%; and `C[C@H](Br)C(=O)N[C@H](CO)C(=O)O`, with -10.5%. As for `C=CC#N`, the activity change, negative = inhibition was -3.54%.

With `Cc1ccc(Cn2c(C)c3cnn(CC(=O)N4CCC5(CC4)OCCO5)c(=O)c3c2C)cc1`, the activity change, negative = inhibition was -21.8%. As to `Fc1ccc(C(OCCN2CCN(C/C=C\c3ccccc3)CC2)c2ccc(F)cc2)cc1`, the activity change, negative = inhibition was -13.4%. As for `CCCCC/C=C\C/C=C\C/C=C\C/C=C\CCCCCC(=O)NCCO`, the activity change, negative = inhibition was -7.58% and -6.46%. `O=C(C1CC(=O)N(C2CCCC2)C1)N1CCC2(CC1)OCCO2` (configuration not stated): the activity change, negative = inhibition is 6.18%. For `CC(=C1C(=O)c2ccccc2C1=O)N1CCN(CCN=Cc2c(O)n(C)c(=O)n(C)c2=O)CC1`, the activity change, negative = inhibition is -26.9%. On to `CC12CN3CC(C)(CN(C1)C3c1cccs1)C2` (configuration not stated), for which the activity change, negative = inhibition is -2.07%. As to `CC(=O)c1ccc(OC(NC(=O)Cc2ccccc2)C(Cl)(Cl)Cl)cc1` (configuration not stated), the Potency is 12.6 µM (active).

Turning to `NCC[Se][Se]CCN`, the Potency was 2.82 µM (active). As to `Cc1cccc2c3c(ccc12)C1=C(C(=O)C3=O)C(C)CO1` (configuration not stated), the Potency is 17.8 µM (active). Regarding `CN(C)[C@@H]1C(=O)C(C(N)=O)=C(O)[C@@]2(O)C(=O)C3=C(O)c4c(O)cccc4[C@@](C)(O)C3CC12` (some centres not stated), the activity change, negative = inhibition is -24.8%. Regarding `COc1c(O)ccc2c1-c1c3c(cc4c1C(C2)N(C)CC4)OCO3` (configuration not stated), the activity change, negative = inhibition is -4.96%. As for `Cc1ccc(-n2c(C)cc(/C=C3\C(=O)NC(=O)N(C)C3=O)c2C)cc1C`, the activity change, negative = inhibition is -10.2%. For the molecule `c1csc(CN2CC3(CCNCC3)C2)n1`, the activity change, negative = inhibition was -15.7%. Same read-out and setting: the result for `Cc1ccc(N2C(=O)NC(=O)C(CCc3ccncc3)(Cc3cccc(Cl)c3Cl)C2=O)cc1` (configuration not stated) reads -5.28%; that for `Clc1ccccc1`, -8.83%; that for `N[C@H](Cc1o[nH]c(=O)c1Cl)C(=O)O`, 0.654%. With `CCOC(=O)c1ncn2c1[C@@H]1CCCN1C(=O)c1cc(OC)ccc1-2`, the activity change, negative = inhibition was -9.65%. As for `N#Cc1c(Cl)c(Cl)c(Cl)c(C#N)c1Cl`, the Potency was 2.51 µM (active).

In the case of `CCN1C[C@@]2(COC)CC[C@H](OC)[C@]34[C@@H]1[C@]1(OCO[C@@]15C[C@@H](OC)C1C[C@H]3[C@H]5[C@@H]1OC)[C@H](O)[C@@H]24`, the activity change, negative = inhibition was -0.114%.
